Only some compounds are listed: those with a hit (about 11% of all), similar ones and a draw of the others.
NPR1 antag: antagonists of human natriuretic peptide receptor Npr1; P16066; HEK293 hNpr1 GloSensor cGMP, ANP-stimulated luminescence; Potency, µM (top dose mostly 46.3 µM), without a hit: at the top dose activity change, negative = inhibition, hits mostly inhibitors; 76,000 compounds, 1.6% hits; AID 1347048; calls by dose curve; also: nearly all actives have a fitted effect of over 60% in size
Target sequence (P16066 whole entry, looked up): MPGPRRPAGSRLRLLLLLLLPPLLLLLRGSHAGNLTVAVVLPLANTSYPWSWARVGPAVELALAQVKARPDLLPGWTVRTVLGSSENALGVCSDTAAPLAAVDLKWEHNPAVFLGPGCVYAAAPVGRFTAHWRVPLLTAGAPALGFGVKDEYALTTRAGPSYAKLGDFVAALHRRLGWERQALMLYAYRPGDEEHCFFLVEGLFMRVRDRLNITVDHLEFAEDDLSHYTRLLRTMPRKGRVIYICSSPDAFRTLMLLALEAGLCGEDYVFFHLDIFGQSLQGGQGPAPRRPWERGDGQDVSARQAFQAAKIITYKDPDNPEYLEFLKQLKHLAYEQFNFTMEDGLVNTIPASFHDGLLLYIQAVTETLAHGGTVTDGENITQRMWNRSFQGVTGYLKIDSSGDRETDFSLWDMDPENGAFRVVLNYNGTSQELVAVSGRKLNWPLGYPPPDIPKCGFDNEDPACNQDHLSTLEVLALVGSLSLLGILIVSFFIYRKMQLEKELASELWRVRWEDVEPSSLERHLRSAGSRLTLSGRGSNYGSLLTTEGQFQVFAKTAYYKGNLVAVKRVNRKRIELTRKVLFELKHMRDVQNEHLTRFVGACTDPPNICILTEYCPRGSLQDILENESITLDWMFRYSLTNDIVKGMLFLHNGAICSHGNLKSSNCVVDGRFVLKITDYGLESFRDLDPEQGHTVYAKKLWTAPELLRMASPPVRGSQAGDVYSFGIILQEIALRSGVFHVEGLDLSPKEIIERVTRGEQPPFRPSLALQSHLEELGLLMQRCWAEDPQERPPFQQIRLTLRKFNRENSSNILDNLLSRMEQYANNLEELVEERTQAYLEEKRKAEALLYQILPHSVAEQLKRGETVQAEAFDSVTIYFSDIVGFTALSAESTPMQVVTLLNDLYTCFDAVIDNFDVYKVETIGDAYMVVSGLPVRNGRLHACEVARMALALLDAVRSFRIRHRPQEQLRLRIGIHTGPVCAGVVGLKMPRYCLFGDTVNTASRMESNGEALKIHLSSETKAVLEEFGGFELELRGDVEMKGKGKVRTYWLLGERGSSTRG
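HEK293 cells stably expressing human Npr1 and cGMP GloSensor pGS-40F, loaded 2 h with 2% GloSensor reagent, given compound 30 min at room temperature. Luminescence read before and 20 min after 0.1 nM hNppA.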
NIH3T3 tox: cytotoxic compounds in NIH 3T3 cells; 94,000 compounds, 4.3% hits; NIH 3T3 viability, CellTiter-Glo ATP luminescence, 48-72 h; Potency, µM (doses to about 96.7 µM), for inactives: top-dose activity change, negative = cytotoxicity, most hits filed as inhibitors; also: nearly all actives have a fitted effect of over 55% in size
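NIH 3T3 cells at 400 cells/well received 23 nL of compound by pintool and were incubated 48 or 72 h at 37 °C. Viability was read as ATP-coupled CellTiter-Glo luminescence.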
HEK293 tox: HEK 293 cell cytotoxicity; Potency, µM (doses to about 115 µM), for inactives: top-dose activity change, negative = cytotoxicity, hits mostly inhibitors; HEK 293 viability, ATP luminescence (CellTiter-Glo), 48-72 h; 94,000 compounds, 6.6% hits; AID 1345083; also: nearly all actives have a fitted effect of over 60% in size
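Cytotoxicity was scored by loss of ATP-coupled luminescence (CellTiter-Glo) in HEK 293 cells. Compound treatment ran 48 or 72 hr at 37 degree Celsius, 5% CO2, 95% humidity.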
FLuc inh: blocks purified firefly luciferase enzyme activity. Potency, µM (doses to about 115 µM), hits mostly inhibitors. purified P. pyralis luciferase, luminescence, biochemical. 76,000 compounds, 2.5% hits. AID 1347043; also: nearly all actives have a fitted effect of over 65% in size
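Purified P. pyralis luciferase (10nM final) in 50mM Tris acetate pH 7.5, 10mM Mg acetate, 0.01% Tween-20, 0.05% BSA with 10uM D-luciferin and 10uM ATP. Compounds titrated qHTS. Luminescence imaged on CCD.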
Numbers without * were called inactive; i = inactive; ? = inconclusive; / = no result given; ! = not confirmed by another sample; [ ] = dose if it differs, or a comment. Unless noted, calls follow the shape of the dose curve; as a rule, active = well fitted curve in the direction sought with a large enough effect; inconclusive = small, poorly fitted or top-dose-only effect, or another doubt; inactive = no such curve, though single readings can be large; an effect the other way counts as inactive or inconclusive. % is scaled to controls: 0 for no effect and ±100 for the full control effect; potency is read from the fitted curve at half-maximal effect.

SMILES	NPR1 antag	NIH3T3 tox	HEK293 tox	FLuc inh
CCN(C(=O)CN1C(=O)C(c2ccccc2)=NC12CCCCC2)c1cccc(C)c1	-6%	?	40µM*	i
COc1ccc(-c2cnc3[nH]cc(CC(=O)NC4CCC(O)CC4)c3c2)cc1 (stereo not drawn)	-8%[70.6 µM]	25µM*	?	i
Cc1cc(C)cc(NC(=O)c2cc3n(n2)CC(c2ccc(Cl)cc2)OC3)c1 (stereo not drawn)	-7%	-39%	?	i
COc1cccc(-c2nc(-c3c(C)noc3C)cc3c2cc(C)n3CCN(C)C)c1OC	-12%[70.6 µM]	?	?	i
Cc1noc2c(NC3CCN(C)CC3)cc(-c3cccs3)nc12	9%[70.6 µM]	?	79µM*	i
CC[C@H]1CN(C(=O)Nc2cccc(OC)c2)CC[C@H]1CC(=O)NCc1ccccc1	-13%[70.6 µM]	-30%[174 µM]	-13%[172 µM]	i
CC#CCn1cc2c3c(cccc31)[C@H](CC(C)C)N[C@H](C(=O)NCCNC(C)=O)C2	-2%[70.6 µM]	?	100µM*	i
O=C(NC1CC(c2cc(N3CCC(O)C3)ncn2)C1)c1ccoc1 (stereo not drawn)	13%	-6%	4%	i
Clc1ccc(CNC[C@H]2Cn3c(-c4ccccc4)cnc3CO2)cc1	?	89µM*	100µM*	i
COc1ncccc1-c1cnc2[nH]cc(CC(=O)Nc3ccccc3)c2c1	?	40µM*	?	i
O=C(Nc1cccc(C(F)(F)F)c1)c1cnc2c(c1)N(C(=O)CCc1ccccc1)CCC2	-21%	-24%	?	i
Cc1nc(CN2CC3(CCN(C)C3)c3cc(C(=O)NCC4CC4)ccc32)cs1 (stereo not drawn)	1%[70.6 µM]	?	-37%[172 µM]	i
CC(=O)N1CCC(Nc2ncccc2-c2cc(-c3ccccc3)nc3c(C)noc23)CC1	8%[70.6 µM]	?	100µM*	i
O=C1NC2(CCN(Cc3ccsc3)C2)COc2ccccc21 (stereo not drawn)	4%[70.6 µM]	40µM*	?	i
Cc1ccccc1CN1Cc2nc(-c3ccccc3)ccc2OCC1=O	-6%[70.6 µM]	?	89µM*	i
Cc1ccc(-c2nccn3cc(C(=O)NCC(C)C)nc23)cc1	-8%	?	40µM*	i
CNC(=O)[C@@H]1C[C@@H](O)CN1C1CCN(C(=O)c2cccc(OC)c2)CC1	-4%	-3%	1%	i
O=C1CCN(C(=O)c2ccccc2)CCCC(C(=O)N2CCN(Cc3ccccc3F)CC2)CCN1 (stereo not drawn)	3%	i	4%	i
COc1cccc(N2C(=O)NC(=NC3CCCC3)C23CCN(CC2CCCCC2)C3)c1 (stereo not drawn)	/	32µM*	?	/
O=C1Cc2c(-c3ccccc3Cl)n[nH]c2CN1Cc1ccccn1	4%[70.6 µM]	79µM*	-13%[172 µM]	i
CN(Cc1cccc(C(F)(F)F)c1)C(=O)c1cccc(Cl)c1	-5%[70.6 µM]	?	100µM*	i
O=C1NC(=NC2CCCCC2)C2(CCN(Cc3ccccc3)C2)N1c1cc(F)cc(F)c1 (stereo not drawn)	/	32µM*	?	/
O=C(C1CCCCN1Cc1ccc(-c2cccs2)cc1)N1CCN(Cc2ccccc2)CC1 (stereo not drawn)	/	32µM*	?	/
COc1ccc(CNC(=O)C[C@@H]2CCNC[C@@H]2Cc2cc(-c3ccc(OC)cc3)on2)cc1	-13%	?	40µM*	i
O=C(C1CC=CC1)N1CC(c2nnc(-c3ccncc3)o2)C2(CCOCC2)C1 (stereo not drawn)	-1%	-16%	-8%	i
SMILES	NPR1 antag	NIH3T3 tox	HEK293 tox	FLuc inh
CCc1ccc(NC(=O)Cn2c(-c3cccc(Cl)c3)nc(C)c(CCO)c2=O)cc1	0%	?	28µM*	i
CCCc1nnc(C[C@@H]2C[C@@H](C(C)C)[C@H](CNCc3cccnc3)C=C2C)o1	-12%[70.6 µM]	-24%[138 µM]	?	i
COc1ccccc1CC(=O)N[C@@H]1c2ccccc2C2(CCNCC2)[C@H]1OC	1%	i	i	i
COc1ccc(CNC(=O)c2nc3cccnc3n(Cc3ccc(OC)cc3)c2=O)cc1	/	?	79µM*!	/
COc1ccc(-c2nc(C(C)C)nc3c2CCN(C(=O)Nc2ccc(Cl)cc2)CC3)cc1	0%	35µM*	?	i
COc1ccc(Cn2c(=O)c(C(=O)N3CCN(C(=O)c4ccccc4OC)CC3)nc3cccnc32)cc1	/	-20%	-15%	/
COc1ccc(S(=O)(=O)N[C@H]2C[C@H]3C(=O)NC[C@@H](CCC(=O)NCc4ccccc4)N3C2)cc1	6%	-2%	2%	i
OC[C@@H]1CN(Cc2ccoc2)C[C@H]1c1nc(-c2ccncc2)no1	2%	-18%	?	?
O=C(C[C@@H]1CCNC[C@@H]1Cc1cc(-c2ccc(F)cc2)on1)NCc1ccco1	-13%[70.6 µM]	?	?	i
Cn1c(CO[C@H]2CN(Cc3cnc4ccccc4c3)C[C@H]2F)nc2ccccc21	?	?	79µM*	i
c1ccc(Nc2cc3c(cn2)CN(Cc2ccc4[nH]ccc4c2)CCN3)cc1	-28%[70.6 µM]	28µM*	40µM*	?
COC1C(=O)N(c2cccc(F)c2)C12CCN(S(=O)(=O)Cc1ccccc1F)CC2 (stereo not drawn)	-25%	-18%	40µM*	i
CC(=O)Nc1ccc(CN2CCC3(CC2)CC(c2cccnc2)=NO3)cc1	-13%	5%	-20%	i
O=C1Nc2ccccc2CN(CC2CCOCC2)C12CCNCC2	/	4%	i	/
CC(C)CCn1c(CN2CCN(C(C)C)C(CCO)C2)nc2ccccc21 (stereo not drawn)	-2%	2%	5%	i
COc1ccc(Nc2ccnc(N3CCCC(C(=O)N4CCCC(C)C4)C3)n2)cc1 (stereo not drawn)	/	45µM*	?	/
O=C(NCCCN1CCCC1=O)c1ccc(-c2ccc(N3CCSCC3)nc2)cc1	?	?	?	40µM*
C[C@]1(O)CCN(C(=O)c2ccc3c(c2)OCC(=O)N3)C[C@@H]1O	16%	-11%	-1%	i
O=C(c1ccccc1)N1CCN(C(=O)c2nc3cccnc3n(CCc3ccccc3)c2=O)CC1	/	-13%	-21%	/
CCC(C)NC(=O)C1CCN(C(=O)c2nnn3c2COC(c2ccc(OC)cc2)C3)CC1 (stereo not drawn)	1%	i	13%	i
COc1ccc(C(=O)NC2CCN(C(=O)c3cc4c(=O)[nH]c(C)cn4n3)CC2)cc1	-3%	-8%	-26%	i
CC(C)(C)c1ccc(-c2cc(C[C@H]3CNCC[C@H]3CC(=O)NCCN3CCOCC3)no2)cc1	-2%	50µM*	40µM*	i
Cc1nc(CN2Cc3nc(-c4cnn(Cc5ccccc5)c4)ccc3OCC2=O)cs1	?	-29%[138 µM]	?	i
Cc1ccc(NC(=O)c2ccc3oc(-c4ccccn4)nc3c2)cc1	/	-34%	?	/
CC1=NS(=O)(=O)N(C)C=C1C(=O)OCc1nc(-c2ccc(Cl)cc2)no1	10µM*	-29%	?	?
CC(=O)N1CCc2c(c3ccccc3n2C)C1	-17%	-13%	-1%	i
O=C(NCc1ccc(F)cc1)c1cc(C2CC2)nc2onc(C3CCCN3)c12 (stereo not drawn)	/	-14%	-26%	/
COc1ccc(CNC(=O)c2noc(-c3ccc(F)cc3)n2)c(OC)c1	2%	?	?	i
CC(C)CCNC[C@H]1O[C@H](Cc2cc(-c3ccc(F)cc3)on2)CC[C@@H]1O	?	50µM*	89µM*	?
O=C(c1cc(-c2cc(Cl)cc(Cl)c2)c2cccn2n1)N1CCOCC1	/	35µM*	?	/
